Consider 38 molecules from PubChem BioAssay AID720650 (Broad Institute, 2013).

Molecules are shown by their SMILES. A number with no mark means an inactive call. The source made the active and inactive calls. No rule for the calls is given here.

This test in a line: C difficile toxins, biochemical counterscreen, UDPG substrate absence, confirmatory dose response (AID 720650). As to conditions: series mostly up to 19.5 µM.
For `COc1ccccc1/C=N/NC(=O)CC(=O)NCc1ccccc1`, the AC50 is > 39 µM.

Regarding `Cc1ccc(N/N=C/c2c(O)n(-c3ccccc3)c(=O)[nH]c2=O)cc1`, the AC50 is 0.875 µM (active).

As for `C/C(=N\NC(=O)c1ccccc1O)c1cccc(NC(=O)c2ccccc2)c1`, the AC50 result is “inactive”.

For the molecule `COc1ccccc1/C=C/c1onc(C)c1S(=O)(=O)N1CCC(C(=O)NC2CCCCCC2)CC1`, the AC50 result was “inactive”.

Turning to `NS(=O)(=O)c1cccc(NC(=O)c2ccc(NS(=O)(=O)c3cccc([N+](=O)[O-])c3)cc2)c1`, the AC50 entry was “inactive”.

For `Cc1ccc(C(=O)Nc2ccc(O)cc2C(=O)O)cc1C`, the AC50 is > 39 µM.

As for `Clc1ccc(-c2nc3ccc(Cl)cn3c2Cc2ccccc2)cc1`, the AC50 result was “inactive”.

In the case of `CCNC(=O)C[C@@H]1CC[C@H]2[C@@H](COc3ccc(NC(C)=O)cc3C(=O)N2C)O1`, the AC50 result is “inactive”.

Take `Cc1ccc(C2=NS(=O)(=O)N(C)C(C(=O)NCc3ccc(F)cc3)=C2)cc1`: the AC50 entry was “inactive”.

Regarding `CN(C(=O)Cn1c(=O)oc2cc(S(=O)(=O)N3CCCC3)ccc21)C1CCCCC1`, the AC50 entry was “inactive”.

With `Nc1nc(Cl)cc(NCCc2ccc(O)cc2)n1`, the AC50 is 21.8 µM (active).

In the case of `CCCCCCCN1C(N(C)C)=NC[C@@H]1Cc1ccccc1`, the AC50 entry was “inactive”.

Turning to `O=C(C[C@@H]1C[C@H]2c3cc(NC(=O)Nc4ccccc4)ccc3O[C@H]2[C@H](CO)O1)NCc1ccccc1`, the AC50 result was “inactive”.

Turning to `Cc1ccc(Cc2c(-c3ccc(C)cc3)nc3ccc(Cl)cn23)cc1`, the AC50 result was “inactive”.

For the molecule `Cc1onc(-c2c(F)cccc2Cl)c1C(=O)Nc1nnc(C(F)(F)F)s1`, the AC50 entry was “inactive”.

On to `CCNC(=O)C[C@@H]1CC[C@H]2[C@H](COc3ccc(NC(C)=O)cc3C(=O)N2C)O1`, for which the AC50 entry is “inactive”.

Turning to `CCCSc1nc2c([nH]1)c(=O)n(C)c(=S)n2C`, the AC50 result is “inactive”.

Consider `Nc1cc(N)cc(C(=O)OCC(=O)Nc2cc(S(=O)(=O)N3CCCCC3)ccc2Cl)c1`, for which the AC50 entry is “inactive”.

As to `COc1ccccc1-n1c(SCC(=O)O)nc2c(sc(=S)n2-c2ccc(Cl)c(C)c2)c1=O`, the AC50 was > 39 µM.

Consider `Cc1ccc(S(=O)(=O)Oc2ccccc2/C=C2\SC(=O)NC2=O)cc1`, for which the AC50 entry was “inactive”.

As for `COc1cc(/C=N/Nc2ccccn2)ccc1O`, the AC50 was > 39 µM.

As for `O=C(NNc1nc2c(F)cc(F)cc2s1)C1COc2ccccc2O1` (stereo not drawn), the AC50 was 0.699 µM (active).

Regarding `Cc1cscc1-c1nc(NCC2CC2)nc2ccsc12`, the AC50 result is “inactive”.

Turning to `O=C(NCc1ccncc1)[C@@H]1CCCN1C(=O)[C@@H]1CCCN1`, the AC50 entry is “inactive”.

For `CC(=O)N1CCN(c2ccc(S(C)(=O)=O)cc2[N+](=O)[O-])CC1`, the AC50 entry was “inactive”.

As to `Cc1ccc(NS(=O)(=O)c2ccc(C)c(NC(=S)NCCN3CCOCC3)c2)c(C)c1`, the AC50 result is “inactive”.

As to `Fc1cccc(NC(=S)NNc2c3ccccc3nc3ccccc23)c1`, the AC50 result is “inactive”.

On to `CN(C)CCNC(=O)c1cc2c(s1)-c1ccc(Cl)cc1SC2`, for which the AC50 was > 39 µM.

In the case of `CC1(C)CCC/C(=C\c2ccccc2)C1=O`, the AC50 entry was “inactive”.

In the case of `O=C(OCn1nnc2ccccc2c1=O)c1cc2ccccc2o1`, the AC50 entry was “inactive”.

On to `CC(=O)C1=CCC(c2ccccc2)N(S(=O)(=O)c2ccc(C)cc2)C1` (stereo not drawn), for which the AC50 entry is “inactive”.

With `CCOC(=O)/C(=N/Nc1ccc(Br)cc1)N1CC(C)OC(C)C1` (stereo not drawn), the AC50 was 0.615 µM (active).

With `O=[N+]([O-])c1cc(Br)ccc1NS(=O)(=O)c1ccccc1`, the AC50 was > 39 µM.

For the molecule `Cn1c(=O)[nH]c(=O)c2c1[nH]c(=S)n2Cc1ccc(Cl)cc1`, the AC50 was > 39 µM.

On to `CC(C)CN1CCN(CC#Cc2ccccc2)CC1CCO` (stereo not drawn), for which the AC50 entry was “inactive”.

With `CCOC(=O)C(=O)NNc1ccc(Cl)cc1`, the AC50 is 0.594 µM (active).

Turning to `O=C(N[C@@H](Cc1c[nH]c2ccccc12)C(=O)O)C1CCN(S(=O)(=O)c2cccs2)CC1`, the AC50 result was “inactive”.

Consider `CC(N)C(=O)NC(C(=O)N1CCCC1C(=O)NC(c1ccccc1)c1ccccc1)C(C)C` (stereo not drawn), for which the AC50 result was “inactive”.

What is called AC50 is the concentration giving half of the maximal activity seen.
